From PubChem BioAssay (Tox21)
Inconclusive results are not listed. Active and inactive are the calls of the source. Unless noted, calls follow the shape of the dose curve; as a rule, active = well fitted curve in the direction sought with a large enough effect in the repeat runs; inconclusive = weak or mixed curves; inactive = no such curve, though single readings can be large; an effect the other way counts as inactive or inconclusive.

Assays:
[1] = qHTS assay to identify small molecule agonists of the sonic hedgehog signaling (Shh) pathway (AID 1259368; calls by dose curve;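 also: NIH/3T3-derived 3T3Gli1-Luc cells carrying a stable Gli1-driven firefly luciferase reporter; series mostly up to about 92 µM; nearly all actives have a fitted effect of over 15% in size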)
Procedure, shortened: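 Cells of a mouse NIH/3T3 clone stably expressing luciferase under the Gli1 transcriptional response element are exposed to test chemicals for 24 hr at 37 C. Pathway activation is detected as a rise in luminescence.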

[2] = qHTS assay to identify small molecule antagonists of the sonic hedgehog signaling (Shh) pathway (AID 1259369; calls by dose curve; also: nearly all actives have a fitted effect of over 45% in size)
Procedure, shortened: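 Cells are plated and held 4hr at 37 C, compounds (DMSO) are pinned in, conditioned medium is added to stimulate the pathway, and after 24hr luciferase reagent is added for 30min before luminescence is read.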

[3] = qHTS assay to identify small molecule agonists of the androgen receptor (AR) signaling pathway in the presence of an antagonist - cell viability counter screen (AID 1259379);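 also: MDA-kb2 human breast cancer cells carrying an MMTV luciferase reporter; series mostly up to about 92 µM; nearly all actives have a fitted effect of over 25% in size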
Procedure, shortened: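 Cytotoxicity is assessed by CellTiter-Fluor in MDA-kb2 cells carrying an MMTV-driven luciferase reporter. Cells receive 3.0uM nilutamide plus compounds at 15 concentrations and incubate 16 hr at 37C without CO2 before fluorescence reading.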

[4] = qHTS assay to identify small molecule agonists of the estrogen receptor beta (ER-beta) signaling pathway - cell viability counter screen (AID 1259380); also: nearly all actives have a fitted effect of over 30% in size
Procedure, shortened: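 Cytotoxicity is measured in parallel with the reporter screen: after 16 hr compound exposure at 37C and a 2 hr LiveBLAzer step, CellTiter-Glo is added to the same ER-beta-UAS-bla HEK293T wells and luminescence read after 30 min.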

[5] = qHTS assay to identify small molecule antagonists of the estrogen receptor beta (ER-beta) signaling pathway - cell viability counter screen (AID 1259382);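 also: HEK293T cells carrying ER-beta-UAS-bla reporter stimulated with estradiol; series mostly up to about 92 µM; nearly all actives have a fitted effect of over 55% in size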
Procedure, shortened: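 Cytotoxicity counter screen multiplexed with the beta-lactamase antagonist assay: GripTite HEK293T ER-beta-bla cells were treated 16 hr with test chemicals in the presence of 1nM 17-beta-estradiol, and viability was measured by CellTiter-Glo.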

[6] = qHTS assay to identify small molecule agonists or antagonists of the thyroid stimulating hormone receptor (TSHR) signaling pathway - wild type cell line counter screen (AID 1259384; calls by dose curve)
Procedure, shortened: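 Wild-type Hek293 cells, 800/well, 18 h at 37C, then compound with Ro20-1724 for 30 min RT. cAMP by HTRF (cAMP-d2/anti-cAMP cryptate), 1 h RT, fluorescence read. 15 concentrations, triplicates.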

[7] = biological target: Thyrotropin receptor (Homo sapiens) (UniProt P16473); experiment: qHTS assay to identify small molecule antagonists of the thyroid stimulating hormone receptor (TSHR) signaling pathway (AID 1259385; calls by dose curve; also: nearly all actives have a fitted effect of over 20% in size)
Thyrotropin receptor (Homo sapiens), sequence (P16473 whole entry, looked up): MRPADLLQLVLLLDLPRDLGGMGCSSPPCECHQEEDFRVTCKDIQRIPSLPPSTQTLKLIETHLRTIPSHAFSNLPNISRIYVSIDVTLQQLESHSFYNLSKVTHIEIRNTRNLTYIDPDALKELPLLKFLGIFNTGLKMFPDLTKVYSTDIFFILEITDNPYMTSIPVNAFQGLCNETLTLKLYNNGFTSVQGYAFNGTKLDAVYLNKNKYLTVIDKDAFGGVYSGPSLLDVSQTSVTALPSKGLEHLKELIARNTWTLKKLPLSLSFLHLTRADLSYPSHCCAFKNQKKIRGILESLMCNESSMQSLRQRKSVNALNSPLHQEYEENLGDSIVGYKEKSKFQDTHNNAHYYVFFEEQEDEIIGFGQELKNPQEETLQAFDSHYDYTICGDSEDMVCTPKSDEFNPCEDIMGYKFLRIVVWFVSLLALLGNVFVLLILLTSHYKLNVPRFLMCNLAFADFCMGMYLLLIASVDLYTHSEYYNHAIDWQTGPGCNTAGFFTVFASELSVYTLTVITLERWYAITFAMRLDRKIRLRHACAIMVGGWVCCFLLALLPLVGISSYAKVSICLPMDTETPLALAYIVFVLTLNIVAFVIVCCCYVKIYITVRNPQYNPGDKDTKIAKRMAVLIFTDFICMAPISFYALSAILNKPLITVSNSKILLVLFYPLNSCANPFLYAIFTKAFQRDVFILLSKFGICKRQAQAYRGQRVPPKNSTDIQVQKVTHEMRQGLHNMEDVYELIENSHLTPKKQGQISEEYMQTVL
Procedure, shortened: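 TSHR-HEK293 cells (800/well) plated 18 h, then compounds with Ro20-1724 and TSH at 1.5 ng/mL final, 30 min at room temperature. cAMP quantified by HTRF (cAMP-d2/anti-cAMP-cryptate, 1 h); 15 concentrations in triplicate.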

[8] = qHTS assay to identify small molecule agonists of the estrogen receptor alpha (ER-alpha) signaling pathway in the presence of an antagonist - cell viability counter screen (AID 1259386);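 also: series mostly up to about 92 µM; cells exposed to compounds for 22 h at 37 °C before the viability read; nearly all actives have a fitted effect of over 30% in size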
Procedure, shortened: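 Cytotoxicity was measured in parallel with the ERE-luciferase agonist screen, in the same wells. The cells were VM7Luc4E2, which endogenously express ER-alpha, and treatment was with compounds plus 10.0nM ICI-182,780 for 22hr.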

[9] = biological target: Progesterone receptor (Homo sapiens) (UniProt P06401); experiment: qHTS assay to identify small molecule agonists of the progesterone receptor (PR) signaling pathway (AID 1346784; calls by dose curve; also: nearly all actives have a fitted effect of over 30% in size)
Progesterone receptor (Homo sapiens), sequence (P06401 whole entry, looked up): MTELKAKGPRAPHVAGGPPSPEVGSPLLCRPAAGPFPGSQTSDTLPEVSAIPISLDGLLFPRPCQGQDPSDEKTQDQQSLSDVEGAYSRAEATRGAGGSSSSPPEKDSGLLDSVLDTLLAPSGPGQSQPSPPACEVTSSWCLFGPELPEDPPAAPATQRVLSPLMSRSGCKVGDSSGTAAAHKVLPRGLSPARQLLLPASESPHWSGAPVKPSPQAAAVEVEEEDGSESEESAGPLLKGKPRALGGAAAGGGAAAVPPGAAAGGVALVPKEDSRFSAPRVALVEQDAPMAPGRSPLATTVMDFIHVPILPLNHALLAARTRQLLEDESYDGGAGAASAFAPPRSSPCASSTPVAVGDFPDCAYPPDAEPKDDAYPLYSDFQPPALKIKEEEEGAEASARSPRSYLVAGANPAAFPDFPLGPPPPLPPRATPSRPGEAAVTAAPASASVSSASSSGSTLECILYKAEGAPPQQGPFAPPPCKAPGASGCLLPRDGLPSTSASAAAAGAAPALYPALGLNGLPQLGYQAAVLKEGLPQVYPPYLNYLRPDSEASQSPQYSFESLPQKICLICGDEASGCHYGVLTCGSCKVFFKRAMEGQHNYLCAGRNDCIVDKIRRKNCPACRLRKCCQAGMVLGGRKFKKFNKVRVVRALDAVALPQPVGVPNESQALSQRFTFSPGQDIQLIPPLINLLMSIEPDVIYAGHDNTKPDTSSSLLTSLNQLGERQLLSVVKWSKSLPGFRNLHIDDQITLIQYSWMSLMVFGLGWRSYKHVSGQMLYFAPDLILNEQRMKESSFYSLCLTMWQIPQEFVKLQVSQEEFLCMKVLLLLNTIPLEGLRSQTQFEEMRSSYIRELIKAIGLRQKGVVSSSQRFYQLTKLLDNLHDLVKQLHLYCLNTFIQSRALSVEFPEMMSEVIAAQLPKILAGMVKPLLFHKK
Procedure, shortened: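 PR-UAS-bla HEK 293T cells (beta-lactamase reporter under UAS) in 2% charcoal-stripped FBS, dosed with 23 nL compound after 6 hr, incubated 16hr at 37C. LiveBLAzer B/G FRET substrate added, fluorescence read after 2 hours.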

[10] = biological target: Progesterone receptor (Homo sapiens) (UniProt P06401); experiment: qHTS assay to identify small molecule antagonists of the progesterone receptor (PR) signaling pathway (AID 1346795; active = well fitted inhibition curve with a large enough effect in the signal ratio in the repeat runs, not every such curve was filed as active; the % refers to the signal ratio)
Procedure, shortened: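 PR-UAS-bla HEK293T cells with beta-lactamase reporter under UAS control, in 2% charcoal-stripped FBS, treated with compounds plus 1 nM promegestone (R5020, final) for 16 hr at 37C. Read-out: FRET beta-lactamase substrate fluorescence after 2 hr at room temperature.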

[11] = qHTS assay to identify small molecule antagonists of the progesterone receptor (PR) signaling pathway - cell viability counter screen (AID 1346798); also: series mostly up to about 92 µM; nearly all actives have a fitted effect of over 50% in size
Procedure, shortened: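 PR-UAS-bla HEK293T cells, 3,000/well in 2% charcoal-stripped FBS medium, dosed with compounds plus R5020 agonist and incubated 16 h at 37C. Viability then measured in the same wells by CellTiter-Glo luminescence after 30 min at RT.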

[12] = qHTS assay to identify small molecule agonists of the progesterone receptor (PR) signaling pathway - cell viability counter screen (AID 1346799; calls by dose curve; also: nearly all actives have a fitted effect of over 45% in size)
Procedure, shortened: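 Counter screen in the PR-UAS-bla HEK293T wells (2% charcoal-stripped FBS, 16 h compound exposure at 37 C) after the bla read. CellTiter-Glo added, 30 min at room temperature, luminescence read as cell viability.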

[13] = qHTS assay to identify small molecule antagonists of the TGF-beta/Smad signaling pathway - cell viability counter screen (AID 1346824); also: nearly all actives have a fitted effect of over 50% in size
Procedure, shortened: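 SBE-bla HEK 293T cells, incubated overnight, then compound plus 0.25 ng/mL TGF-beta1 (stock added) for 5 hr at 37 C. Viability was read in the same wells by CellTiter-Glo luminescence after 30 min at room temperature.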

[14] = biological target: Estrogen receptor (Homo sapiens) (UniProt P03372); experiment: qHTS assay to identify small molecule agonists of the estrogen receptor alpha (ER-alpha) signaling pathway in the presence of an antagonist (AID 1259383; calls by dose curve; also: top concentration of the series differs between compounds; nearly all actives have a fitted effect of over 15% in size)
Estrogen receptor (Homo sapiens), sequence (P03372 whole entry, looked up): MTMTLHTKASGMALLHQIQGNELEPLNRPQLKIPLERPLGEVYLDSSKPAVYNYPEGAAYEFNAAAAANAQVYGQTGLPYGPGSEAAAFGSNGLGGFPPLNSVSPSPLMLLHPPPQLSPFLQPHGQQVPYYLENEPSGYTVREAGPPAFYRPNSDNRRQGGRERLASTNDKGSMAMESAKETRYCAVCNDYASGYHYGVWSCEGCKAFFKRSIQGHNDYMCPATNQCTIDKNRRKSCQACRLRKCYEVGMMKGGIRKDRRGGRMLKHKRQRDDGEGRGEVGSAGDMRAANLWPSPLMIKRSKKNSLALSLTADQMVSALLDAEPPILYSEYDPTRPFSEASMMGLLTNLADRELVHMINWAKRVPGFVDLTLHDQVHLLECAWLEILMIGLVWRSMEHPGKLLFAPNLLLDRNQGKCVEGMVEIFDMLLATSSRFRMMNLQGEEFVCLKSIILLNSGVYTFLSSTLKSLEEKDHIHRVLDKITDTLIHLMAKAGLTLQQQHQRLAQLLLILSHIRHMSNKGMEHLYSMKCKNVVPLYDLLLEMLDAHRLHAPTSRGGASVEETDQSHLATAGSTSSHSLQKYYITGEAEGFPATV
Procedure, shortened: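 Agonist-mode confirmation in the presence of the ER antagonist ICI-182,780 at 10.0nM final. Breast-derived VM7Luc4E2 reporter cells were exposed to compounds for 22hr, and ERE-driven luciferase was quantified by luminescence.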

[15] = qHTS assay to identify small molecule agonists of the TGF-beta/Smad signaling pathway (AID 1346859; active = well fitted activation curve with a large enough effect in the signal ratio in the repeat runs, not every such curve was filed as active; the % refers to the signal ratio; also: series mostly up to about 77 µM)
Procedure, shortened: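 SBE-bla HEK293T cells plated overnight, then compound exposure for 5 h at 37 C. Beta-lactamase reporter read with LiveBLAzer B/G FRET substrate after 2 h at room temperature, fluorescence at 405 nm excitation, 460/530 nm emission.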

[16] = biological target: Thyrotropin-releasing hormone receptor (Homo sapiens) (UniProt P34981); experiment: qHTS assay to identify small molecule antagonists of the thyrotropin-releasing hormone receptor (TRHR) signaling pathway (AID 1346877; active = well fitted inhibition curve with a large enough effect in the repeat runs, not every such curve was filed as active; also: series mostly up to about 51 µM)
Thyrotropin-releasing hormone receptor (Homo sapiens), sequence (P34981 whole entry, looked up): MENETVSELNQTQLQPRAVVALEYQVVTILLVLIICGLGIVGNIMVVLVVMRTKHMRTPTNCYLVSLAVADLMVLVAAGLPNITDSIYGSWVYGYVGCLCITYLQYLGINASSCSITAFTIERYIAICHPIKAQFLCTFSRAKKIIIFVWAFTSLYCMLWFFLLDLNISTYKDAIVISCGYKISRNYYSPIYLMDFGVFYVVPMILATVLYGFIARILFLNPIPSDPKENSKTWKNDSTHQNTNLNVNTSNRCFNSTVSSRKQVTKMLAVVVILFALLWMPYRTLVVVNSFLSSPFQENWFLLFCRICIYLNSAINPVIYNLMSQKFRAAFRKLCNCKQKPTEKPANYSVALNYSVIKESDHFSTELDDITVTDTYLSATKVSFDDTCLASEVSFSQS
Procedure, shortened: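 Antagonism is measured as suppression of the calcium response to 1 nM TRH in TRHR-HEK293 cells that have been dye-loaded for 2 h at 37 °C after overnight plating. Each compound is tested at 15 concentrations in triplicate.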

[17] = qHTS assay to identify small molecule agonists of the TGF-beta/Smad signaling pathway - cell viability counter screen (AID 1346829); also: top concentration of the series differs between compounds; nearly all actives have a fitted effect of over 45% in size
Procedure, shortened: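 Compound-treated SBE-bla HEK 293T cells (5 hr, 37 C) were assessed for viability with CellTiter-Glo in parallel with the reporter read.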

[18] = biological target: Androgen receptor (Homo sapiens) (UniProt P10275); experiment: qHTS assay to identify small molecule agonists of the androgen receptor (AR) signaling pathway in the presence of an antagonist (AID 1259381; calls by dose curve; also: nearly all actives have a fitted effect of over 15% in size)
Androgen receptor (Homo sapiens), sequence (P10275 whole entry, looked up): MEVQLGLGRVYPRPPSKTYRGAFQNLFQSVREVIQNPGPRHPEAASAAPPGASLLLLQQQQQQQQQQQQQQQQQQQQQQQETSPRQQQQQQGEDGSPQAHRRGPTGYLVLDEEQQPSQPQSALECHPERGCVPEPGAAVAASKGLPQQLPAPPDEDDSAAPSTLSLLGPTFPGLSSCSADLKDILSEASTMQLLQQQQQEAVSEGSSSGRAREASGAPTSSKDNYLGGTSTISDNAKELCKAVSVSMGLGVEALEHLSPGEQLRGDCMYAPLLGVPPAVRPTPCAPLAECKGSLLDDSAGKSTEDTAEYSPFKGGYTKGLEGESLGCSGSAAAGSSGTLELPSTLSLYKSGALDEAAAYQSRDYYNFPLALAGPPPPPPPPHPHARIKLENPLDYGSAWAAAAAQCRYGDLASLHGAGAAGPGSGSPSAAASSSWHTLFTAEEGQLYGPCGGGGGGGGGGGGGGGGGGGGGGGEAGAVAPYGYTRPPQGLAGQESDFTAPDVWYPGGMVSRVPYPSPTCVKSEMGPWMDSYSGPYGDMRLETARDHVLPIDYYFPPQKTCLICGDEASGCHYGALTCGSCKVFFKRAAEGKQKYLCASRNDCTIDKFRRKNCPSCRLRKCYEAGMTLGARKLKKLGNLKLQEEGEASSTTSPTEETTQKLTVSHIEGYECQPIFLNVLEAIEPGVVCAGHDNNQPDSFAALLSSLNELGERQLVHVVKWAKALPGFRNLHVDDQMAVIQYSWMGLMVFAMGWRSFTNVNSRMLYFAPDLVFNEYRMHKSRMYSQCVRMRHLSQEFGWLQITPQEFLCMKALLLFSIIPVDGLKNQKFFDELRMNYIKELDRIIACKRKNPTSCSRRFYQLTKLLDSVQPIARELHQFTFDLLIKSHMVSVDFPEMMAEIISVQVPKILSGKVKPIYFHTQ
Procedure, shortened: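 Agonist-mode confirmation screen: human MDA-kb2 cells stably expressing luciferase under an MMTV promoter bearing AR and GR response elements, co-treated with 3.0uM nilutamide (final). Luminescence measured after 16hr compound incubation.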

Measured: Potency

NS(=O)(=O)c1ccccc1Cl
not listed: [14] | [15] | [16] | [17] | [18]
inactive: all other assays above

O=Cc1cccc([N+](=O)[O-])c1
not listed: [12] | [17] | [18]
inactive: all other assays above

C[C@@H]1CCN(C(=O)[C@H](CCCN=C(N)N)NS(=O)(=O)c2cccc3c2NC[C@H](C)C3)[C@@H](C(=O)O)C1
not listed: [12] | [17] | [18]
inactive: all other assays above

N#Cc1ccc(C2CCCc3cncn32)cc1 (stereo unspecified)
not listed: [7] | [18]
inactive: all other assays above

C=CCS(=O)(=O)O
not listed: [10] | [16] | [18]
inactive: all other assays above

Cc1sccc1Br
not listed: [9] | [10] | [18]
inactive: all other assays above

CC(C)NCCCC1(C(N)=O)c2ccccc2-c2ccccc21
not listed: [15] | [18]
inactive: all other assays above

CN1CCCC1
not listed: [18]
inactive: all other assays above

CC1(C)C(O)C(C)(C)C1O (stereo unspecified)
not listed: [9] | [10] | [15] | [16]
inactive: all other assays above
